# Measured values published in the supplement of paper PMC11732987, “Enantioselective OTUD7B fragment discovery through chemoproteomics screening and high-throughput optimisation” (Communications Chemistry, 2025).
# Unmarked numbers belong to inactive results.
# What was measured:
# Test in all cases: log2 ratio of Biotin-Ahx-Ub-VS probe labelling (fragment/DMSO); higher = less target engagement (more negative = stronger competition), active = hit call of the paper (q ≤ 0.05, log2 ratio ≤ -1)
# Settings in all cases: compound concentration: 200 uM; treatment time: 3 h
# [1] = biological target: T1, USP19 (UniProt O94966)
# T1 sequence (whole entry): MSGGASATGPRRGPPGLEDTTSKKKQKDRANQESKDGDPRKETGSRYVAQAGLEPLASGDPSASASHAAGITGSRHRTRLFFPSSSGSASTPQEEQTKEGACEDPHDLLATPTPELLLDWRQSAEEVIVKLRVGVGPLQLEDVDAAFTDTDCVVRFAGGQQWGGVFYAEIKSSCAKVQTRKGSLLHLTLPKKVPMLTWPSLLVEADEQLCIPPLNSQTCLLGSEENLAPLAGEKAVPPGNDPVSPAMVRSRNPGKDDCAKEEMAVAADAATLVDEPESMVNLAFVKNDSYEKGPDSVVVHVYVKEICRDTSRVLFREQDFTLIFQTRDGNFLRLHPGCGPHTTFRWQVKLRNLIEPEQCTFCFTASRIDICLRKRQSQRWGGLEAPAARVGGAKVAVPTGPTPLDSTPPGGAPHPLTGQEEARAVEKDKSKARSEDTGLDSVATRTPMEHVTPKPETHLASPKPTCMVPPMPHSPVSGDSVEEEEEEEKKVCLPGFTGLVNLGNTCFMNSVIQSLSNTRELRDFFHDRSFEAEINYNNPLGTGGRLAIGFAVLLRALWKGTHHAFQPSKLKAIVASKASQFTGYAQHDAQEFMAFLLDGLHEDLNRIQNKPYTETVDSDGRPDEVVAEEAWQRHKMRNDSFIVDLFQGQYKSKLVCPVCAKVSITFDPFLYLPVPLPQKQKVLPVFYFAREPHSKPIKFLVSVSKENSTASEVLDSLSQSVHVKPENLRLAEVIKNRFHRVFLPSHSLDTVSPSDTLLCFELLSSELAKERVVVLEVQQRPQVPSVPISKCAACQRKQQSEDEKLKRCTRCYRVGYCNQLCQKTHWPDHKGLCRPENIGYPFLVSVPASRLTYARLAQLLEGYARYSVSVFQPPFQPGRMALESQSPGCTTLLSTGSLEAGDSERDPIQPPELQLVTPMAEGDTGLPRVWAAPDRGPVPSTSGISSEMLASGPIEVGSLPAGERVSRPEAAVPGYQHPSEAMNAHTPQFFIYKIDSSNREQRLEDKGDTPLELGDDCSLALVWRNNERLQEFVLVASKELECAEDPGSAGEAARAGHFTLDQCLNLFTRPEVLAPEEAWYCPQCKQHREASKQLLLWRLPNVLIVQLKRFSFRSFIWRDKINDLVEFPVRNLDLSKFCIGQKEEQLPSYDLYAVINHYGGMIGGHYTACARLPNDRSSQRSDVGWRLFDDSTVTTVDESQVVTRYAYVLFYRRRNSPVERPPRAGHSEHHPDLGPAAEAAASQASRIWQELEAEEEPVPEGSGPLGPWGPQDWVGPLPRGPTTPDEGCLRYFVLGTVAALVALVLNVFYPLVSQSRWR
# How it was run: (§1)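 Labelling with Biotin-Ahx-Ub-VS (0.5 µM final, 1 h) followed a 3 h triplicate treatment of HEK293T lysate (495 µg per sample, Tris/CHAPS/IGEPAL buffer with protease inhibitors) with fragment at 200 µM or vehicle. Labelled DUBs were NeutrAvidin-enriched, digested with LysC and trypsin, and run by diaPASEF LC-MS/MS. The values, average log2 fragment/vehicle ratios by unpaired t-test, come from global-median-normalised Spectronaut label-free quantities. Proteins with ≥2 unique peptides were used.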
# [2] = biological target: T2, USP22 (UniProt Q9UPT9)
# T2 sequence (whole entry): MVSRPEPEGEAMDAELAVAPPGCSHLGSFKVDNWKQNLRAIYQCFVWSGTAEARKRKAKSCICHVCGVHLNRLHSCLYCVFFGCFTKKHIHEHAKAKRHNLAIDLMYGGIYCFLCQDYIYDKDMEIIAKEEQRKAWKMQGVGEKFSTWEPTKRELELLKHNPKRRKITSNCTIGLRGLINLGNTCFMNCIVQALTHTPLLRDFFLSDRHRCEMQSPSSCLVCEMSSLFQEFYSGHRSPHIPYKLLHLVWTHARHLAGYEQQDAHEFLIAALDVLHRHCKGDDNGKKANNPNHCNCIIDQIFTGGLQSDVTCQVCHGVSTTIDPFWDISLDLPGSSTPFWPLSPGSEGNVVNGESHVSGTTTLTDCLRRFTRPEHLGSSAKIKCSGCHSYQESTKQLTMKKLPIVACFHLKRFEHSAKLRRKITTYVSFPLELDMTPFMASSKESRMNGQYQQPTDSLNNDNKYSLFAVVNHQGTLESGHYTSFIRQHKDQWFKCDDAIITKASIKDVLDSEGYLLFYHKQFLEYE
# How it was run: as §1
# [3] = biological target: USP24 (UniProt Q9UPU5)
# Chain of USP24 (Q9UPU5 whole entry): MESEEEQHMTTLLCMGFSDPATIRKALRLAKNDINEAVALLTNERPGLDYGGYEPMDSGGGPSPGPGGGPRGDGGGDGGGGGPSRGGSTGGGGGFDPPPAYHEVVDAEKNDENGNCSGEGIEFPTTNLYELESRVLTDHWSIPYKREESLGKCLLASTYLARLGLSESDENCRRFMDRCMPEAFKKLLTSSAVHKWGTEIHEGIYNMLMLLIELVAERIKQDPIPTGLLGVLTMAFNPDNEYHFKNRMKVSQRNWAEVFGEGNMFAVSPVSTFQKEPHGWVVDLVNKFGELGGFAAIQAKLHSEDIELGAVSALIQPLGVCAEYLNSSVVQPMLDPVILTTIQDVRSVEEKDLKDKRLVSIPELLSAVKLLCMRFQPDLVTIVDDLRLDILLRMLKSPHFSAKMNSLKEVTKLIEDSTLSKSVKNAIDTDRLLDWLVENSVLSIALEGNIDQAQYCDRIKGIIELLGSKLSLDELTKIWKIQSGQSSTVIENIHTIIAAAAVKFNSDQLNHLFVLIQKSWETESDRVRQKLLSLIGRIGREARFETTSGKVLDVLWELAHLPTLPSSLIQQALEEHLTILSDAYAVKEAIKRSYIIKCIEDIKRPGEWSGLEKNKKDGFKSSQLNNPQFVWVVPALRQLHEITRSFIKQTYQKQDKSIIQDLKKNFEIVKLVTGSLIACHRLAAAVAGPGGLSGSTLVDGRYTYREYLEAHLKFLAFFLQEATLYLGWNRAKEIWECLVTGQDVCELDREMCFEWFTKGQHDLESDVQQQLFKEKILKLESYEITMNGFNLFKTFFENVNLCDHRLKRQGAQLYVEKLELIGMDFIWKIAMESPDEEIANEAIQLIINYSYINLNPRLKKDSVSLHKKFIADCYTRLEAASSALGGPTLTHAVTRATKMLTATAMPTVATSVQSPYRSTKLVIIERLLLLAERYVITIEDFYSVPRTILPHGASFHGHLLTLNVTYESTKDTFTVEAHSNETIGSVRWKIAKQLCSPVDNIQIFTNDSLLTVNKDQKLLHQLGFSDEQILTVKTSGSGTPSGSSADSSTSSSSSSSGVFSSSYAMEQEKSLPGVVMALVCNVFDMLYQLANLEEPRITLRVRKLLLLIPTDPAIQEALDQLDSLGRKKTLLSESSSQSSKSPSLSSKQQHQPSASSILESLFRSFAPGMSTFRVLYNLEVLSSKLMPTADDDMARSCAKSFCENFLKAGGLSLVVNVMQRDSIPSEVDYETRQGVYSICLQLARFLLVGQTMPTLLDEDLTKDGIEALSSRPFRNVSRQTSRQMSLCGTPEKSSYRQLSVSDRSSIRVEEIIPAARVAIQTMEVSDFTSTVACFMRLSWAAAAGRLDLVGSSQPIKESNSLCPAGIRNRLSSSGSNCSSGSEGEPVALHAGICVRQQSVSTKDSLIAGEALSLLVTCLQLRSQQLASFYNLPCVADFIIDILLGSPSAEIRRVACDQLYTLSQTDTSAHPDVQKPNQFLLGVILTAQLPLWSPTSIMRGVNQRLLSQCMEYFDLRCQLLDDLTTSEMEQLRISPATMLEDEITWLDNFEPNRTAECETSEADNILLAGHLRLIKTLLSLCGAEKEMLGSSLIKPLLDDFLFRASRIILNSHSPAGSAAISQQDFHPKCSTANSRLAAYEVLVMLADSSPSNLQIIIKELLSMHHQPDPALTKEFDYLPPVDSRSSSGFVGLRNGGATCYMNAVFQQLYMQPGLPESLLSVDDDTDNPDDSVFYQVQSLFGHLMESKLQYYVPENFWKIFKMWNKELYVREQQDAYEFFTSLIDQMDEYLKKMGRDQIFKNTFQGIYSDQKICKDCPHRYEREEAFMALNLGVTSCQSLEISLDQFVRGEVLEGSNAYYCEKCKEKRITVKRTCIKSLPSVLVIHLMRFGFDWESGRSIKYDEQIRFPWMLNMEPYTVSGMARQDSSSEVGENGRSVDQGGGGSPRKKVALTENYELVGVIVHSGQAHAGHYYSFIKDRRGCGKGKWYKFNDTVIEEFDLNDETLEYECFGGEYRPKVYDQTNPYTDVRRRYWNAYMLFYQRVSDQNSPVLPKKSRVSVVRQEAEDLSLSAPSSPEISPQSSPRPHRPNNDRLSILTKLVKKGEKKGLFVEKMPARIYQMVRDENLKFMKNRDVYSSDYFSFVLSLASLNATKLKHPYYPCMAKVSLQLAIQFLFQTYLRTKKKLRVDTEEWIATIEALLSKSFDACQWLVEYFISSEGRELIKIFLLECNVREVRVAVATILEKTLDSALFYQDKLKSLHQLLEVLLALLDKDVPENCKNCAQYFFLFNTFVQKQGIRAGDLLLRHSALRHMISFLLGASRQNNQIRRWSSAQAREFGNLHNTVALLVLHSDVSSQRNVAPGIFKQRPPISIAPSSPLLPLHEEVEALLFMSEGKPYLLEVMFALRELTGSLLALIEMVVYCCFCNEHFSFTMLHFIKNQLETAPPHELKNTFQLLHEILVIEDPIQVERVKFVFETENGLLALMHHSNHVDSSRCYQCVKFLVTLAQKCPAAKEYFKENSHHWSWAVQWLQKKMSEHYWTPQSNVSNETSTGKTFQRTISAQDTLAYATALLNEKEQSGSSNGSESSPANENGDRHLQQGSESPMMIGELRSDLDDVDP
# How it was run: as §1
# [4] = biological target: T3, USP25 (UniProt Q9UHP3)
# T3 sequence (whole entry): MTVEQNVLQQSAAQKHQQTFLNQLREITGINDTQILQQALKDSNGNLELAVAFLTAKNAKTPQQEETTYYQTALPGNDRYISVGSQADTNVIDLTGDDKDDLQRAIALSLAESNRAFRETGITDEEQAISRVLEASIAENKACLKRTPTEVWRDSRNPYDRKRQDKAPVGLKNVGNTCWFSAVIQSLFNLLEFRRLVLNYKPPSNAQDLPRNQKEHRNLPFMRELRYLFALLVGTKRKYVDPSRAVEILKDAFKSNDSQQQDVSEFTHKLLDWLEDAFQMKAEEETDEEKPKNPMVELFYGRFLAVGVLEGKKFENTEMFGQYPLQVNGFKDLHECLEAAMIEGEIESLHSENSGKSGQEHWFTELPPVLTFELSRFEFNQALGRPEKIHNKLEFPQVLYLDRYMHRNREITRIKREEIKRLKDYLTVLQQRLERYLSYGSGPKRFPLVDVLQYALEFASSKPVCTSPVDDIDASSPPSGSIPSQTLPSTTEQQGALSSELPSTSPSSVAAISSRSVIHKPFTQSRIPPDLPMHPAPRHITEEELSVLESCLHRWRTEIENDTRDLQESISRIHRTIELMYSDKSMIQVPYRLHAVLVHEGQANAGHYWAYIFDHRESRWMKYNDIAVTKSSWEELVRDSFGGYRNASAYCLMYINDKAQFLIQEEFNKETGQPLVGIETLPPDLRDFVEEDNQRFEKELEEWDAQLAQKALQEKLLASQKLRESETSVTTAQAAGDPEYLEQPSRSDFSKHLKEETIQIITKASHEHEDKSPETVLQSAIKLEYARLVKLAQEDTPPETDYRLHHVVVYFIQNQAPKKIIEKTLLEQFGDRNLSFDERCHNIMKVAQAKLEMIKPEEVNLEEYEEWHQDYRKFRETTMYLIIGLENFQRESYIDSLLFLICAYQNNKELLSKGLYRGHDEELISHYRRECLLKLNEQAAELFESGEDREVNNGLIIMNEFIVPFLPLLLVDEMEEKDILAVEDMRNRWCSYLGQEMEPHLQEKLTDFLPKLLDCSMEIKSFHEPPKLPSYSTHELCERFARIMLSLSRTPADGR
# How it was run: as §1
# [5] = biological target: T4, USP28 (UniProt Q96RU2)
# T4 sequence (whole entry): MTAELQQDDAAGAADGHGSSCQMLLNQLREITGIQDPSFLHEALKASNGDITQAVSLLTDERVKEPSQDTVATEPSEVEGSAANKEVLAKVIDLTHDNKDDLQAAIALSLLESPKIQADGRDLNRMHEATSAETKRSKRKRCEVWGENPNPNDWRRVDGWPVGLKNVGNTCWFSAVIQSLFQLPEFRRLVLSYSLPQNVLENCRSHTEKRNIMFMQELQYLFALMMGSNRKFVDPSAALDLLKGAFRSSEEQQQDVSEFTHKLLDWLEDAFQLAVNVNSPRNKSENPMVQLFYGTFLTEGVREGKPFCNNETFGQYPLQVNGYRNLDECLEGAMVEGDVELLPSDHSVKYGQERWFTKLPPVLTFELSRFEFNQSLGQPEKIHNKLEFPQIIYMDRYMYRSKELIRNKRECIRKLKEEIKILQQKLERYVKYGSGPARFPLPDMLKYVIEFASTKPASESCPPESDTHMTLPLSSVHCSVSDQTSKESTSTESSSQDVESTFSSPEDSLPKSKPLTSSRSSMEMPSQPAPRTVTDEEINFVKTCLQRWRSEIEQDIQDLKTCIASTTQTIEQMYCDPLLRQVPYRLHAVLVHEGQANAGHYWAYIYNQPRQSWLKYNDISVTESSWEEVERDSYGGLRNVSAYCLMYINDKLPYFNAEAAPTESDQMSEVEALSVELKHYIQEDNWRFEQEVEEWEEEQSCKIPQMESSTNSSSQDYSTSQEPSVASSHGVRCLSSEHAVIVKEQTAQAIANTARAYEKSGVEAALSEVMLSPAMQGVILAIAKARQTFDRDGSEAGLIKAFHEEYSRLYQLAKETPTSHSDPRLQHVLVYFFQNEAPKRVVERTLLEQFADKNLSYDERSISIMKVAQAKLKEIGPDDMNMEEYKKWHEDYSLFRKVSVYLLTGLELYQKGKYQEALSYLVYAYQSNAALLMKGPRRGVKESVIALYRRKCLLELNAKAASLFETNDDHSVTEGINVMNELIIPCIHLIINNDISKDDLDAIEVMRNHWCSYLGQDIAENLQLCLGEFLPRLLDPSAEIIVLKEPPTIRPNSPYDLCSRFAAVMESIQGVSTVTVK
# How it was run: as §1
smiles,measurement,setting,value
Cc1cccc(NC(=O)CCl)c1C,log2 ratio of Biotin-Ahx-Ub-VS probe labelling,[1],-0.393
same,log2 ratio of Biotin-Ahx-Ub-VS probe labelling,[2],-0.267
same,log2 ratio of Biotin-Ahx-Ub-VS probe labelling,[3],-0.573
same,log2 ratio of Biotin-Ahx-Ub-VS probe labelling,[4],-1.06 (active)
same,log2 ratio of Biotin-Ahx-Ub-VS probe labelling,[5],-1.32 (active)
